Here are results for 36 molecules from PubChem BioAssay (NCI).

Molecules are shown by their SMILES. Where “and” joins values, the source holds several entries; their conditions need not be identical. Equal entries are not always repeated. About 83,000 compounds went through this panel and 20% of them were active in at least one assay; those are over-represented in the sample as a whole.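 Single-concentration screen, 48 h exposure, 96-well plates. Endpoint: percent growth. Below 10 = active.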 Calls of active or inactive are those of the source.

For one experiment, the system named is HT29 colon. The experiment can be described thus: NCI-60 one-dose screen, 48 h (100 = growth as untreated, 0 = no growth, -100 = all killed). The following applies: 1 µM. The protocol:
Growth inhibition of the HT29 human tumor cell line is measured as a screen for anti-cancer activity. Cells are grown in 96 well plates and exposed to the test compound for 48 hours. Compounds are tested at a single concentration, which is 10^-5 M for most compounds. The reported endpoint is percent growth (GI% or GIPRCNT), where numbers from 0 - 100% represent growth inhibition, and numbers from -100% - 0 represent cell death. For example, a value of 40 represents 60% growth inhibition. A value of 0 means no net growth occurred over the course of the experiment. A value of -40 indicates 40% of cells at the beginning of the experiment died by the end of the experiment. A value of -100 means all cells are dead at the end of the experiment.
NCI-60 Human Tumor Cell Lines Screen was performed using the standard one-dose NCI protocol, which is described in more detail at https://dtp.cancer.gov/discovery_development/nci-60/default.htm.
Compounds with GIPRCNT values below 10 were considered active. Activity score was based on GIPRCNT using the following formula: […]
Score is 0 for GIPRCNT values of 100 or above, 50 for GIPRCNT values of 0, and 100 for GIPRCNT values of -100.
For the molecule `CNC(=O)c1cc(Oc2ccc(CC(=O)Nc3cc(C(C)(C)C)nn3C)cc2)ccn1`, the growth is 90.7% (inactive).

Still in this experiment, the particulars now being: 10 µM.
In the case of `CC#C[C@]1(O)CC[C@H]2[C@@H]3CCC4=CC(=O)CCC4=C3[C@@H](c3ccc4c(c3)OCO4)C[C@@]21C`, the growth was 102% (inactive).
Still for that read-out and setting: for `CNC(=O)c1cc(Oc2ccc(CC(=O)Nc3cc(C(C)(C)C)nn3C)cc2)ccn1` the value was 94.1% (inactive); for `CC1(C)OB(c2ccc(Cn3cc(F)c(=O)[nH]c3=O)cc2)OC1(C)C`, 112% (inactive).

The experiment is the same for the next values; noted with them: 10 µM unless noted.
With `Cc1nn(-c2ccccc2)nc1C(=O)Nc1ccccc1C(=O)NCC1CC1`, the growth was 99.6% (inactive) and 72.6% (inactive).
The same measure, in the same setting: for `OCCN1CCN(CCCN2c3ccccc3Sc3ccc(Cl)cc32)CC1` the value was 1.64% (active) and 18.2% (inactive).
Still for that read-out and setting: the result for `CCN(CC)C(=O)c1cccnc1` reads 103% (inactive); that for `NC(=S)NS(=O)(=O)c1ccc(N)cc1`, 109% (inactive); that for `c1ccc2c(CC3=NCCN3)cccc2c1`, 103% (inactive) and 96.3% (inactive).
On the same count and under the same terms, for `CCNC(=O)Nc1ccc(-c2nc3c(c(N4CCOC[C@@H]4C)n2)CCN(C2COC2)C3)cc1` the value was 49.7% (inactive) and 15.9% (inactive).
In the case of `C=C1C(=O)O[C@H]2[C@H]1CC/C(COC(=O)NC1CCC(O)CC1)=C\CC[C@@]1(C)O[C@@H]21` (stereo not given in full), the growth is 60% (inactive) and 43.7% (inactive).
On the same count and under the same terms, for `COc1ccccc1C(C)=O` the value was 114% (inactive) and 102% (inactive); for `CC(C)Cc1ccc(C(C)C(=O)NCc2ccc(Cn3c(=O)sn(CCCCl)c3=O)cc2)cc1` (stereo not given), 104% (inactive) and -64% (active).
The same measure, in the same setting: the result for `N#CC(C#N)=C/C=C/c1cccc([N+](=O)[O-])c1` reads -19.6% (active) and -39.5% (active).
Same read-out and setting: the result for `Oc1ccccc1/C=N\NC(=S)N/N=C/c1ccccc1O` reads 39.1% (inactive) and 54.6% (inactive); that for `Cc1ccc(-c2noc(CC(=O)c3ccc([N+](=O)[O-])cc3)n2)cc1`, 101% (inactive).
For `COc1c(/C(C)=N/N=c2sc(C(C)=O)nn2-c2ccc(Cl)cc2)c(Oc2ccccc2)c(OC)c2occc12`, the growth was 108% (inactive) and 86.1% (inactive).
On the same count and under the same terms, the result for `O=[N+]([O-])c1ccc(-n2[nH]nnc2=S)cc1` reads 99.2% (inactive); that for `NC(=O)NO`, 104% (inactive) and 70.3% (inactive); that for `COc1ccc2c(=O)cc(-c3ccccc3)[nH]c2c1`, -3.3% (active) and 5.55% (active).
The same measure, in the same setting: for `Nc1cc2c(cc1N)-c1ccccc1C2` the value was 96.6% (inactive) and 105% (inactive); for `O=C(N/N=C/c1ccc2c(c1)OCO2)c1ccncc1`, 101% (inactive) and 105% (inactive); for `COc1ccc(-c2ncnc3c2ncn3C/C=C/CCl)cc1`, 84.6% (inactive) and 84.3% (inactive).
On to `O=C(Cc1cccc2ccccc12)N/N=C/c1ccc2c(c1)CCC2`, for which the growth is 62.4% (inactive).
For the molecule `CCN(CC)CCOc1ccc2c(c1)C(=O)c1cc(OCCN(CC)CC)ccc1-2`, the growth was 8.16% (active) and 6.92% (active).
Consider `CCOC(=O)C(CNc1ccccc1)C(=O)OCC`, for which the growth is 105% (inactive).
Still for that read-out and setting: for `CC1(C)[C@@H](OC(=O)CCC(=O)O)CC[C@]2(C)[C@H]3C(=O)C=C4[C@@H]5C[C@@](C)(C(=O)O)CC[C@]5(C)CC[C@@]4(C)[C@]3(C)CC[C@@H]12` the value was 103% (inactive) and -8.67% (active); for `O=C(/C=C/c1ccccn1)c1ccccc1O`, 37.7% (inactive) and 29% (inactive); for `OC(COc1cccc2ccccc12)CN1CCN(c2ccc(Cl)cc2)CC1` (stereo not given), 82.9% (inactive) and 88.9% (inactive).
Take `CCCCCN(CCCCC)CC(O)c1cc2c(c3ccccc13)CCCC2` (stereo not given): the growth is 15.4% (inactive) and 16.2% (inactive).
Same read-out and setting: the result for `c1ccc2cc(C[n+]3ccn(Cc4ccc5ccccc5n4)c3)ccc2c1` reads -30.7% (active) and 10.7% (inactive); that for `O=C1NC(=O)C2(CCc3ccccc32)N1` (stereo not given), 104% (inactive) and 109% (inactive).
Same read-out and setting: the result for `Nc1ccc(N=Nc2ccc(S(=O)(=O)O)cc2)cc1S(=O)(=O)O` reads 118% (inactive) and 96.2% (inactive); that for `NS(=O)(=O)c1cc2c(cc1Cl)NC(C(Cl)Cl)NS2(=O)=O` (stereo not given), 101% (inactive) and 114% (inactive).
Still for that read-out and setting: the result for `Cc1c(Cl)cccc1NCN1C(=O)c2ccccc2C1=O` reads 104% (inactive).
With `CCN(CC)CCC(CNc1c2ccc([N+](=O)[O-])cc2nc2cc(OC)c(OC)cc12)c1ccccc1` (stereo not given), the growth was 3.73% (active) and -97.3% (active).
Same read-out and setting: for `O=[N+]([O-])c1ccccc1N(S(=O)(=O)c1ccccc1)S(=O)(=O)c1ccccc1` the value was 109% (inactive) and 103% (inactive).

Still in this experiment, the particulars now being: 30 µM.
Turning to `CNC(=O)c1cc(Oc2ccc(CC(=O)Nc3cc(C(C)(C)C)nn3C)cc2)ccn1`, the growth was 86.5% (inactive).

The experiment is the same for the next values; noted with them: 50 µM.
Consider `CC1(C)OB(c2ccc(Cn3cc(F)c(=O)[nH]c3=O)cc2)OC1(C)C`, for which the growth is 24.3% (inactive).

Still in this experiment, the particulars now being: 100 µM.
Take `CC#C[C@]1(O)CC[C@H]2[C@@H]3CCC4=CC(=O)CCC4=C3[C@@H](c3ccc4c(c3)OCO4)C[C@@]21C`: the growth was -19.2% (active).
